# ChEMBL document CHEMBL3988442, “University of Dundee, Small-Polar-MMV Screening Library” (2021)
# Biological target: AMP-activated protein kinase, AMPK (Homo sapiens) (UniProt P54646+O43741+P54619+Q9UGJ0+Q9Y478+Q13131+Q9UGI9)
# Assay: AMP-dependent Kinase enzyme assay. An in vitro enzyme assay that detects ADP turnover that is directly proportional to AMPK activity. This uses naive AMPK that is activated during the assay with MK-8722
# Assay type: functional
# Set-up: scale not given: direction of the effect not stated beside the values
# Conditions: 30 µM
row,Compound,Percent Effect [%]
1,Cc1cc(C2CCCN(CC(=O)N3CCc4ccccc43)C2)n[nH]1 (stereo not given),-5.04
2,O=C(NCc1ccon1)Nc1cc(F)ccc1N1CCCCC1,5.82
3,CC(C)(C)c1n[nH]cc1CNC1CCC(C(F)(F)F)CC1 (stereo not given),3.78
4,COc1ncc(NCc2ccsc2)cc1C(N)=O,5.38
5,CCc1nnc(Nc2cc(C)nc(C3CN(C(=O)C(C)C)CCO3)c2)s1 (stereo not given),-1.78
6,COc1cccc(CC2CCCN2Cc2nccn2C)c1 (stereo not given),-2.19
7,Cn1cnc(S(=O)(=O)N2C[C@@H]3CC[C@H](C2)N(Cc2ccccn2)C3)c1,84.4
8,COc1ccc(C)nc1NC(=O)Cc1c(C)nn(C)c1C,2.12
9,CCCc1nnc(N2CCC(N3CCN(CCO)CC3)CC2)o1,-0.32
10,CCc1ccc2nc(C)cc(C(=O)NC3CCCCNC3=O)c2c1 (stereo not given),-6.44
11,O=C(CN1CCC(c2nnc(C(F)(F)F)o2)CC1)Nc1cccc(Cl)c1,-5.71
12,Cn1ccnc1-c1cn(CCCc2csc(N)n2)nn1,-21
13,CCOC(=O)N1CCC(NC(=O)c2cccc(C3CCCNC3)c2)CC1 (stereo not given),7.59
14,CC(=O)N1CCCC1(C(=O)N1CCCC1)c1cnccn1 (stereo not given),-0.265
15,CCN(CC)S(=O)(=O)c1cc(Br)ccc1OC,-4.57
16,O=C(c1coc(COc2ccccc2F)n1)N1CCC[C@H]1CO,8.7
17,O=C(c1cc(C2CC2)n[nH]1)N1C[C@H]2CC[C@](O)(c3ccccc3F)[C@H]2C1,16
18,Cc1ccc(C(=O)NCCN2CCOCC2)cc1N(C)S(C)(=O)=O,4.72
19,CCC(NCCn1cc(C)cn1)C(=O)Nc1cc(C)on1 (stereo not given),-6.29
20,Cc1ccccc1C(=O)NC[C@@H]1CCN(C(=O)C2(O)CCCC2)C[C@H]1O,2.29

row,Compound,Percent Effect [%]
1,COc1nccc(N2CC[C@@H](N3CCCCCC3)[C@H](O)C2)c1C#N,-1.86
2,O=C(C1CC1)N1CCCCCC1C1CCN(c2ncccn2)CC1 (stereo not given),-6.9
3,CCN(CC(=O)NC(C)C)C(=O)c1csc(Cc2ccccc2)n1,-2.97
4,Cc1nc(CNCc2ccc(OC34CCCN(CC3)C4)cc2)n[nH]1 (stereo not given),-5.44
5,CCC1COCCN1C(=O)NCc1nccn1CCc1ccccc1 (stereo not given),-3.33
6,Cc1nc(CN2CCOCC2c2[nH]ncc2C)cs1 (stereo not given),12.1
7,CC(NC(=O)N1CCCN(CC(F)F)CC1)c1ccco1 (stereo not given),-1.66
8,Cc1nnc(NC(=O)NCCCN2CCC(C(N)=O)CC2)s1,5.59
9,CCOC(=O)c1n[nH]cc1CN1CCCC(N(C)Cc2ccccc2)C1 (stereo not given),-0.954
10,COc1ccccc1CCNC(=O)CNCC1CN(C)CCO1 (stereo not given),-4.87
11,Cc1ncsc1CCC(=O)N(C)Cc1nc2ccccc2n1C,0.381
12,CCCC1(CO)CCCN(C(=O)CN2CCN(CC)CC2)C1 (stereo not given),-3.5
13,CC(C)c1nc(CN(C)S(=O)(=O)c2cccs2)cs1,4.38
14,CCSCc1cccc(NCc2cccnc2)c1,5.73
15,CC(c1nc(C2CC2)no1)N1CCc2c(ncn2C)C1 (stereo not given),12
16,CN1CCN(CCOc2ccc(NC(=O)c3ccncc3)cc2)CC1,0.498
17,Cc1nc2c(c(NCCNC(=O)C(C)C)n1)Cc1ccccc1OC2,3.56
18,Cc1ccccc1Cn1cnc2oc(C)c(C(=O)O)c2c1=O,9.55
19,CN(C)c1cccc(C(=O)Nc2cnn(CC(N)=O)c2)c1,3.58
20,CCc1ccc2nc(C)cc(C(=O)N[C@@H]3CCCNC3)c2c1,-2.76
